Changes are numbered by the printed parent chain.
Columns and labels:
Assay in all cases: yeast three-hybrid, YBZ-1, SC-Leu-His + 0.5 mM 3-AT, 4 days
Details in all cases: tags: N-Gal4 AD-HA kept; label: inside an RPR1-promoter hybrid RNA with tandem MS2 sites; ssRNA
PUM1 PUF domain R5-HCR = PUM1 PUF domain R5-HCR (Homo sapiens, UniProt Q14671 828-1176, C1007H;R1008C;Q1011R)
Procedure, shortened: (§1)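 A centromeric plasmid in strain YBZ-1 co-expressed Pumilio-1 PUF domain libraries, randomized at the three base-contacting residues of each repeat, with matching RNA elements; the strain carries a LexA–MS2 coat fusion and a HIS3 reporter. After four days on SC-Leu (input) or SC-Leu-His + 0.5 mM 3-AT (selection), the repeat regions were PCR-amplified and Illumina-sequenced. The interaction score is the log change in variant frequency from input to selection, using log2 and a pseudocount of 1 where absent.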

PUM1 PUF domain R5-RGK = PUM1 PUF domain R5-RGK (Homo sapiens, UniProt Q14671 828-1176, C1007R;R1008G;Q1011K)
Procedure, shortened: as §1

PUM1 PUF domain R6-TFQ = biological target: T1, PUM1 PUF domain R6-TFQ (Homo sapiens, UniProt Q14671 828-1176, N1043T;Y1044F)
T1 sequence: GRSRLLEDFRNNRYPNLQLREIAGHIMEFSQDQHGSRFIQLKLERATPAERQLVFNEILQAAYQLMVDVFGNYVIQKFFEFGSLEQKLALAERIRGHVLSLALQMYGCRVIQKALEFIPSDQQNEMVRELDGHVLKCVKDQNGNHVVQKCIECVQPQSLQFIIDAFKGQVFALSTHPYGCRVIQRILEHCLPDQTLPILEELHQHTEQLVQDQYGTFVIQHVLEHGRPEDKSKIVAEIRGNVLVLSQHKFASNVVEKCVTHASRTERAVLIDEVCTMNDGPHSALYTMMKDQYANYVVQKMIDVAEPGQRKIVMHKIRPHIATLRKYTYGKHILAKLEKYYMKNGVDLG
Procedure, shortened: as §1

PUM1 PUF domain R7-CHP = PUM1 PUF domain R7-CHP (Homo sapiens, UniProt Q14671 828-1176, S1079C;N1080H;E1083P)
Procedure, shortened: as §1

PUM1 PUF domain R3-RSG = PUM1 PUF domain R3-RSG (Homo sapiens, UniProt Q14671 828-1176, C935R;R936S;Q939G)
Procedure, shortened: as §1

PUM1 PUF domain R3-HRR = PUM1 PUF domain R3-HRR (Homo sapiens, UniProt Q14671 828-1176, C935H;Q939R)
Procedure, shortened: as §1

PUM1 PUF domain R5-LFR = PUM1 PUF domain R5-LFR (Homo sapiens, UniProt Q14671 828-1176, C1007L;R1008F;Q1011R)
Procedure, shortened: as §1

PUM1 PUF domain R4-DHS = PUM1 PUF domain R4-DHS (Homo sapiens, UniProt Q14671 828-1176, N971D;Q975S)
Procedure, shortened: as §1

PUM1 PUF domain R6-CFK = biological target: T2, PUM1 PUF domain R6-CFK (Homo sapiens, UniProt Q14671 828-1176, N1043C;Y1044F;Q1047K)
T2 sequence: T1 sequence with T216C, Q220K
Procedure, shortened: as §1

PUM1 PUF domain R4-ALC = PUM1 PUF domain R4-ALC (Homo sapiens, UniProt Q14671 828-1176, N971A;H972L;Q975C)
Procedure, shortened: as §1

PUM1 PUF domain R4-SPY = PUM1 PUF domain R4-SPY (Homo sapiens, UniProt Q14671 828-1176, N971S;H972P;Q975Y)
Procedure, shortened: as §1

PUM1 PUF domain R3-VRL = PUM1 PUF domain R3-VRL (Homo sapiens, UniProt Q14671 828-1176, C935V;Q939L)
Procedure, shortened: as §1

PUM1 PUF domain R6-QWS = biological target: T3, PUM1 PUF domain R6-QWS (Homo sapiens, UniProt Q14671 828-1176, N1043Q;Y1044W;Q1047S)
T3 sequence: T1 sequence with T216Q, F217W, Q220S
Procedure, shortened: as §1

PUM1 PUF domain R5-MYG = PUM1 PUF domain R5-MYG (Homo sapiens, UniProt Q14671 828-1176, C1007M;R1008Y;Q1011G)
Procedure, shortened: as §1

PUM1 PUF domain R4-YRC = PUM1 PUF domain R4-YRC (Homo sapiens, UniProt Q14671 828-1176, N971Y;H972R;Q975C)
Procedure, shortened: as §1

PUM1 PUF domain R4-SIG = PUM1 PUF domain R4-SIG (Homo sapiens, UniProt Q14671 828-1176, N971S;H972I;Q975G)
Procedure, shortened: as §1

PUM1 PUF domain R5-QRD = PUM1 PUF domain R5-QRD (Homo sapiens, UniProt Q14671 828-1176, C1007Q;Q1011D)
Procedure, shortened: as §1

PUM1 PUF domain R3-RDK = PUM1 PUF domain R3-RDK (Homo sapiens, UniProt Q14671 828-1176, C935R;R936D;Q939K)
Procedure, shortened: as §1

PUM1 PUF domain R2-DWL = PUM1 PUF domain R2-DWL (Homo sapiens, UniProt Q14671 828-1176, N899D;Y900W;Q903L)
Procedure, shortened: as §1

PUM1 PUF domain R4-SNI = PUM1 PUF domain R4-SNI (Homo sapiens, UniProt Q14671 828-1176, N971S;H972N;Q975I)
Procedure, shortened: as §1

PUM1 PUF domain R4-DHS, sequence (Q14671 828-1176 N971D/Q975S): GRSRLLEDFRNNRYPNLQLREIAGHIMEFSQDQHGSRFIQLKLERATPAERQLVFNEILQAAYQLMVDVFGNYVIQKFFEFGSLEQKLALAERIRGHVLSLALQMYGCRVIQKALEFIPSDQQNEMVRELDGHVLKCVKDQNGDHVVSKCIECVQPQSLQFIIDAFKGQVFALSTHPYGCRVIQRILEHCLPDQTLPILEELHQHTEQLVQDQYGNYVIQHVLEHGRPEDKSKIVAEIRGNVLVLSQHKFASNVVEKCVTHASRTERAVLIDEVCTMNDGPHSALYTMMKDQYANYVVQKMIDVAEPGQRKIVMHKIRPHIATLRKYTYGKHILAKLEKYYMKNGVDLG
PUM1 PUF domain R5-RGK, sequence (Q14671 828-1176 C1007R/R1008G/Q1011K): as the sequence (Q14671 828-1176 N971D/Q975S) above, with D144N, S148Q, C180R, R181G, Q184K counted along it

“GGCUAGAACUAGUGGAUCCCCCGGCGCCCGGCGGCUCGAGCCCGGGUAAGUGUCAAUAGUCUGCAUGCCGCCGGGCGCCAUGCCUGCAGGUCGACUCUAGAAAACAUG” was tested, and the binding signal (PUM1 PUF domain R5-HCR) was 2.3 log2 enrichment (interaction score) and the binding signal (PUM1 PUF domain R5-RGK) was 2.71 log2 enrichment (interaction score).

For “GGCUAGAACUAGUGGAUCCCCCGGCGCCCGGCGGCUCGAGCCCGGGUAAGUGAAAAUAGUCUGCAUGCCGCCGGGCGCCAUGCCUGCAGGUCGACUCUAGAAAACAUG”, the binding signal (PUM1 PUF domain R6-TFQ) was 6.64 log2 enrichment (interaction score).

With “GGCUAGAACUAGUGGAUCCCCCGGCGCCCGGCGGCUCGAGCCCGGGUAAGUCUAAAUAGUCUGCAUGCCGCCGGGCGCCAUGCCUGCAGGUCGACUCUAGAAAACAUG” the binding signal (PUM1 PUF domain R7-CHP) was 2.32 log2 enrichment (interaction score).

For “GGCUAGAACUAGUGGAUCCCCCGGCGCCCGGCGGCUCGAGCCCGGGUAAGUGUAAGUAGUCUGCAUGCCGCCGGGCGCCAUGCCUGCAGGUCGACUCUAGAAAACAUG”, the binding signal (PUM1 PUF domain R3-RSG) was 1.02 log2 enrichment (interaction score) and the binding signal (PUM1 PUF domain R3-HRR) was 2.66 log2 enrichment (interaction score).

“GGCUAGAACUAGUGGAUCCCCCGGCGCCCGGCGGCUCGAGCCCGGGUAAGUGUAAAUAGUCUGCAUGCCGCCGGGCGCCAUGCCUGCAGGUCGACUCUAGAAAACAUG” was tested, and the binding signal (PUM1 PUF domain R5-LFR) was 2.2 log2 enrichment (interaction score), the binding signal (PUM1 PUF domain R4-DHS) was 4.49 log2 enrichment (interaction score) and the binding signal (PUM1 PUF domain R6-CFK) was 3.27 log2 enrichment (interaction score). For the same sequence, the binding signal (PUM1 PUF domain R4-ALC) was 3.15 log2 enrichment (interaction score), the binding signal (PUM1 PUF domain R4-SPY) was 3.88 log2 enrichment (interaction score) and the binding signal (PUM1 PUF domain R3-VRL) was 3.56 log2 enrichment (interaction score). For the same sequence, the binding signal (PUM1 PUF domain R6-QWS) was 3.91 log2 enrichment (interaction score), the binding signal (PUM1 PUF domain R5-MYG) was 1.26 log2 enrichment (interaction score) and the binding signal (PUM1 PUF domain R4-YRC) was 4.13 log2 enrichment (interaction score). For the same sequence, the binding signal (PUM1 PUF domain R4-SIG) was 3.64 log2 enrichment (interaction score).

For “GGCUAGAACUAGUGGAUCCCCCGGCGCCCGGCGGCUCGAGCCCGGGUAAGUGUGAAUAGUCUGCAUGCCGCCGGGCGCCAUGCCUGCAGGUCGACUCUAGAAAACAUG”, the binding signal (PUM1 PUF domain R5-QRD) was 5.16 log2 enrichment (interaction score) and the binding signal (PUM1 PUF domain R5-RGK) was 1.16 log2 enrichment (interaction score).

With “GGCUAGAACUAGUGGAUCCCCCGGCGCCCGGCGGCUCGAGCCCGGGUAAGUGUAAUUAGUCUGCAUGCCGCCGGGCGCCAUGCCUGCAGGUCGACUCUAGAAAACAUG” the binding signal (PUM1 PUF domain R3-RSG) was 3.59 log2 enrichment (interaction score), the binding signal (PUM1 PUF domain R3-RDK) was 2.64 log2 enrichment (interaction score) and the binding signal (PUM1 PUF domain R3-HRR) was 0.15 log2 enrichment (interaction score).

In the case of “GGCUAGAACUAGUGGAUCCCCCGGCGCCCGGCGGCUCGAGCCCGGGUAAGUGGAAAUAGUCUGCAUGCCGCCGGGCGCCAUGCCUGCAGGUCGACUCUAGAAAACAUG”, the binding signal (PUM1 PUF domain R6-QWS) is reported as 3.82 log2 enrichment (interaction score).

With “GGCUAGAACUAGUGGAUCCCCCGGCGCCCGGCGGCUCGAGCCCGGGUAAGUGUAAAAAGUCUGCAUGCCGCCGGGCGCCAUGCCUGCAGGUCGACUCUAGAAAACAUG” the binding signal (PUM1 PUF domain R2-DWL) was 6.44 log2 enrichment (interaction score).

“GGCUAGAACUAGUGGAUCCCCCGGCGCCCGGCGGCUCGAGCCCGGGUAAGUGUACAUAGUCUGCAUGCCGCCGGGCGCCAUGCCUGCAGGUCGACUCUAGAAAACAUG” was tested, and the binding signal (PUM1 PUF domain R4-SNI) was 2.5 log2 enrichment (interaction score) and the binding signal (PUM1 PUF domain R4-DHS) was 3.02 log2 enrichment (interaction score).

For “GGCUAGAACUAGUGGAUCCCCCGGCGCCCGGCGGCUCGAGCCCGGGUAAGUGUUAAUAGUCUGCAUGCCGCCGGGCGCCAUGCCUGCAGGUCGACUCUAGAAAACAUG”, the binding signal (PUM1 PUF domain R5-HCR) was 2.43 log2 enrichment (interaction score), the binding signal (PUM1 PUF domain R5-RGK) was 3.44 log2 enrichment (interaction score) and the binding signal (PUM1 PUF domain R5-MYG) was 3.99 log2 enrichment (interaction score).

For “GGCUAGAACUAGUGGAUCCCCCGGCGCCCGGCGGCUCGAGCCCGGGUAAGUGUAUAUAGUCUGCAUGCCGCCGGGCGCCAUGCCUGCAGGUCGACUCUAGAAAACAUG”, the binding signal (PUM1 PUF domain R4-SNI) was 3.45 log2 enrichment (interaction score), the binding signal (PUM1 PUF domain R4-DHS) was 5.89 log2 enrichment (interaction score) and the binding signal (PUM1 PUF domain R4-SPY) was 1.88 log2 enrichment (interaction score).
